# HT1080NT lethal = kills 2HG-producing HT-1080-NT fibrosarcoma cells | HT-1080-NT fibrosarcoma viability, CellTiter-Glo ATP luminescence, 48 h | 360,000 tested, 1.6% active | Potency, µM (doses to about 46.1 µM), most hits filed as cytotoxic;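 also: NT is the 2HG producing partner of a matched IDH1 knockdown line; nearly all actives have a fitted effect of over 55% in size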
#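 Read-out is CellTiter-Glo luminescence after 10 minutes at room temperature, following 48 hours' compound treatment of HT-1080-NT cells (750 cells/well, RPMI, 5% FBS, 37 degrees C).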
# HT1080 IDH1KD tx = toxicity to HT-1080 IDH1 knockdown cells (counter line). AID 686971. HT-1080 IDH1 knockdown viability, ATP luminescence, 48 h. Potency, µM (doses to about 46.1 µM), hits mostly cytotoxic. 360,000 tested, 2% active
#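 Viability of IDH1-knockdown HT-1080 fibrosarcoma cells was assessed by CellTiter-Glo after 48 h at 37 °C with titrated compound; concentration-effect curves were classified by fit quality and response size.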
# DT40 TDP1 no CPT = qHTS for Inhibitors of human tyrosyl-DNA phosphodiesterase 1 (TDP1): qHTS in cells in absence of CPT; DT40 Tdp1-/- hTDP1 cells, no CPT, ATP luminescence, 48 h; Potency, µM (titrated, usually from 46.2 µM), usual class: inhibitors; 420,000 tested, 15% active; AID 686978, 2013; also: nearly all actives have a fitted effect of over 55% in size
#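 Stably hTDP1-transfected Tdp1-null chicken DT40 cells were treated with library compounds minus camptothecin and grown for at least 48 hr at 37 °C, after which cellular ATP was quantified by luminescence.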
# TDP1 cell CPT = DT40-hTDP1 cell growth loss with CPT. chicken DT40 Tdp1-/-;hTDP1 cells + 20 nM CPT, ATP luminescence, 48 h. Potency, µM (series often up to 46.2 µM), usual class: inhibitors. 420,000 tested, 12% active; also: nearly all actives have a fitted effect of over 55% in size
#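 Cell growth measured by CellTiter-Glo luminescence after a minimum 48 h, 37 C compound exposure with 20 nM CPT in Tdp1-knockout DT40 cells stably expressing hTDP1, seeded 400/well; qHTS titration format.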
# IL1B secr inh = blocks inflammasome-driven IL-1 beta release | 360,000 tested, 4.7% active | AID 743279 | THP-1 LPS/ATP IL-1B secretion, AlphaLISA, 16 h; stronger effect = lower value | activity change, % at 57.5 µM; in the data active = activity change below about -50%; inconclusive = mostly about -30% to -49%
#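 THP-1 cells pretreated 1 hr with compounds (up to 57.5 uM final), then stimulated with LPS (250 ng/mL final) plus ATP (1.25 mM final); secreted IL-1B measured by AlphaLISA after 16 hr, decreased signal indicating inhibition.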
# Numbers stand for hits; n = inactive; u = inconclusive; x = no result given. Shown are actives, neighbours in structure and some others; about 19% of the full set was active somewhere. Unless noted, calls follow the shape of the dose curve; as a rule, active = well fitted curve in the direction sought with a large enough effect; inconclusive = small, poorly fitted or top-dose-only effect, or another doubt; inactive = no such curve, though single readings can be large; an effect the other way counts as inactive or inconclusive.
SMILES,HT1080NT lethal,HT1080 IDH1KD tx,DT40 TDP1 no CPT,TDP1 cell CPT,IL1B secr inh
CNC(=S)NNC(=O)CCn1nc(C)c(Br)c1C,11µM,16µM,u,u,n
Cc1c(NC(=O)C(=O)/C=C(\O)c2ccc(Cl)cc2)c(=O)n(-c2ccccc2)n1C,n,n,n,n,-56.4
COc1ccc(NC(=O)CN2C(=O)C(=O)c3ccccc32)c(OC)c1,x,x,6.5µM,4.1µM,x
Cc1cc(C)c(S(=O)(=O)N2CCCCC2CCNC(=O)C(=O)NCc2cccnc2)c(C)c1 (centres undefined),n,n,u,12µM,n
COCC1CCCN(C(=O)c2cc(COc3ccc(C(C)=O)cc3)on2)C1 (centres undefined),n,n,n,n,n
CCOC(=O)C1=C(COC(=O)/C=C/c2ccc([N+](=O)[O-])cc2)NC(=O)NC1C (centres undefined),n,n,n,n,n
c1csc(CNc2nc(Oc3ccncc3)c3sccc3n2)c1,n,u,n,n,u
Cc1noc(C)c1S(=O)(=O)N1CCCC(C(=O)N2CCc3ccccc3C2)C1 (centres undefined),n,n,u,u,n
O=C1CS(=O)(=O)C2(C(=O)N(Cc3ccccc3)c3ccccc32)N1c1ccc(F)c(Cl)c1 (centres undefined),x,x,u,n,x
COc1ccc(Nc2nc(N)nc(CSc3nc4cc(OC)ccc4s3)n2)cc1,x,x,14.6µM,11.6µM,x
COc1ccccc1C(CNC(=O)CSc1ccc2ccccc2c1)N(C)C (centres undefined),n,n,u,u,n
O=C(CSc1nnnn1-c1ccc(F)cc1F)Nc1ccccc1F,n,n,n,n,n
CCCCCCSc1nsc(NC(=O)CCC)n1,n,n,u,n,n
Cc1ccc([N+](=O)[O-])cc1NC(=O)Cc1ccc(F)cc1,n,n,n,n,n
CC1(C(=O)NS(=O)(=O)C2CC2)CCCN(C(=O)COc2ccccc2)C1 (centres undefined),u,n,u,u,n
O=C(NCc1ccco1)C1CCCN1C(=O)Nc1ccc(Cl)cc1 (centres undefined),n,n,16.4µM,u,n
Cc1ccc(-c2csc(Nc3ccc(C(=O)O)cc3)[n+]2Cc2ccccc2)cc1,n,n,u,n,n
Cc1csc(NC(=O)Cc2coc3cc(C)c(C(C)C)cc23)n1,u,23µM,16µM,13µM,u
CCOc1ccccc1NC(=O)CN1C(=O)C(=O)c2ccccc21,x,x,4.1µM,5.8µM,x
COc1ccc(C)cc1NC(=O)CN1C(=O)c2cccc3cccc1c23,n,n,n,n,n
CCN1CCN(C(=O)c2cc(COc3ccc(F)cc3F)on2)[C@@H](C)C1=O,n,n,16.4µM,n,n
COc1ccc(-c2c(C)nn3c(NC4CCCC4)cc(C)nc23)cc1OC,n,n,u,u,n
CCOc1ccc(Cl)cc1S(=O)(=O)n1cnc2ccccc21,11µM,11µM,4.5µM,6.3µM,n
CCC(=O)N(C)C[C@@H]1Oc2cc(Br)ccc2S(=O)(=O)N([C@@H](C)CO)C[C@@H]1C,n,n,n,n,n
CCN(CC)C1Oc2cc3c(cc2C(c2cc(OC)c(OC)c(OC)c2)C1C)OCO3 (centres undefined),1.8µM,1.5µM,1.2µM,2.3µM,n
SMILES,HT1080NT lethal,HT1080 IDH1KD tx,DT40 TDP1 no CPT,TDP1 cell CPT,IL1B secr inh
CC(C)c1ccc(NC(=O)c2cc(S(=O)(=O)NCCc3ccccc3)ccc2F)cc1,x,x,10µM,15µM,x
CCC1CCCCN1Cc1c(O)ccc2c(=O)c(-c3ccccc3)coc12 (centres undefined),u,u,10µM,7.3µM,n
COc1cc(NS(=O)(=O)c2cc(Br)cc3c2N(C(C)=O)C(C)C3)cc(OC)c1 (centres undefined),x,x,18.4µM,13µM,x
COc1ccc(OC)c(CN2CCCC(C(=O)c3ccccc3SC)C2)c1 (centres undefined),u,u,9.2µM,13µM,-68.4
COc1ccc(N(CCC#N)C(=O)/C(C#N)=C/c2cccs2)cc1,n,n,n,u,n
Cc1nc(NC(=O)/C=C/c2ccccc2)sc1C(=O)Nc1ccc(Cl)cc1,u,u,u,u,n
CN(C)c1ccc(/C=C/c2nc3ccccc3o2)cc1,x,x,u,n,x
CC(=O)Nc1ccc(C(=O)N2CCCCC2c2cc(C(=O)NCc3ccccc3)no2)cc1 (centres undefined),u,n,n,n,n
Cc1cccc(C(=O)NNC(=O)c2ccccc2O)c1,n,u,21µM,u,n
COc1cccc(-c2noc(C3CCCN(C(=O)c4cccc(F)c4)C3)n2)c1 (centres undefined),n,n,u,u,n
CCCn1c(=O)c(C(=O)OCC)c(O)c2cc(Br)ccc21,n,n,n,n,n
Cc1ccc(Oc2ccc(C(=O)NCc3ccncc3)cc2)cc1,u,u,23µM,u,-51
